A selection: hits, their analogues and other compounds. The true share with any hit is near 2%.
TexasRed fluor: Total Fluorescence Counterscreen for Inhibitors of the Interaction of Thyroid Hormone Receptor and Steroid Receptor Coregulator 2; actives 0.29% (n = 280,000); Potency, µM (series often up to 106 µM), for the others: top-dose fluorescence change, negative = quenching; TRb/SRC2 Texas Red total fluorescence interference; active = well fitted curve in either direction with a large enough effect; inconclusive = small, poorly fitted or top-dose-only effect; also: potency is read from the fitted curve at half-maximal effect; % is scaled to controls: 0 for no effect and ±100 for the full control effect
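Human TRb ligand-binding domain at 0.6 uM with 20 nM Texas Red SRC2 peptide in Tris buffer containing 1 uM T3 and 5% DMSO, incubated with compound 5 h at ambient temperature. Total fluorescence (555/632 nm) calculated as parallel + 2 × perpendicular.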
HTT cytoprotect: qHTS Multiplex Assay to Identify Dual Action Probes in a Cell Model of Huntington: Cytoprotection (ATP). actives 0.14% (n = 230,000). Potency, µM (doses to about 56.4 µM), inactives show cytoprotection (ATP increase), usual class: activators. PC12 HTT-Q103 induced, cytoprotection, ATP luminescence, 40 h; also: potency is read from the fitted curve at half-maximal effect; % of control where 0% means no effect; nearly all actives have a fitted effect of over 45% in size
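Huntington model: PC12 line, ecdysone-inducible HTTQ103 exon1–GFP, tebufenozide 100 nM. Test articles in a dose series. Endpoint luminescence from cellular ATP.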
KDM4E inh: qHTS Assay for Inhibitors of Human Jumonji Domain Containing 2E (JMJD2E); actives 1.6% (n = 230,000); Lysine-specific demethylase 4E (Homo sapiens), B2RXH2; Potency, µM (highest dose often 57.1 µM), without a hit: at the highest dose activity change, negative = inhibition, usual class: inhibitors; JMJD2E catalytic domain, FDH-coupled NADH fluorescence (FDH is formaldehyde dehydrogenase);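 also: potency is read from the fitted curve at half-maximal effect; 0% = wells with enzyme and -100% = buffer wells without enzyme; nearly all actives have a fitted effect of over 50% in size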
Target sequence (B2RXH2 1-337 limits assumed): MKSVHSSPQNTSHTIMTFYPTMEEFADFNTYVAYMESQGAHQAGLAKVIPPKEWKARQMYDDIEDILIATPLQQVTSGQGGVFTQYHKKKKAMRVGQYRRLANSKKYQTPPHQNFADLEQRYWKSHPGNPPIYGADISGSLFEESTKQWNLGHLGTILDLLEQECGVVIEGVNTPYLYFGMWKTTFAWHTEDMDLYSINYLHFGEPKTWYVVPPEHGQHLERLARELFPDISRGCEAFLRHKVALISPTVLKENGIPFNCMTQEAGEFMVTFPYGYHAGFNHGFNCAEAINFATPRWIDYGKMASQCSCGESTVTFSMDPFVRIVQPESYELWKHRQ
FBPA coupling cs: qHTS Assay for Inhibitors of Fructose-1,6-bisphosphate Aldolase from Giardia Lamblia: Coupling assay counterscreen | coupling enzyme system counterscreen, AmpLite Red fluorescence | activity change, negative = inhibition, % at 58.2 µM, hits read low | actives 0.67% (n = 290,000); in the data active = activity change below about -30%; also: % is scaled to controls: 0 for no effect and ±100 for the full control effect
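Counterscreen lacking aldolase: glyceraldehyde-3-phosphate coupling-enzyme reagent preincubated 10 min at RT with compound (at 57.5 uM final), then substrate/coupling system with AmpLite Red added; fluorescence read at 525/598 nm after 20 min RT.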
HttQ103 aggreg: qHTS Multiplex Assay to Identify Dual Action Probes in a Cell Model of Huntington: Aggregate Formation (GFP); PC12 HttQ103-GFP aggregates, Acumen cytometry, 40 h; Potency, µM (doses to about 46.1 µM), for the others: top-dose activity change, negative = inhibition, most hits filed as inhibitors; actives 1.1% (n = 220,000); AID 1688, 2009; also: potency is read from the fitted curve at half-maximal effect; % is scaled to controls: 0 for no effect and ±100 for the full control effect; nearly all actives have a fitted effect of over 60% in size
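Quantitative HTS on tebufenozide-induced (100 nM) PC12 cells stably expressing polyQ103 Huntingtin exon 1–GFP. Reduction of bright GFP aggregates, detected by laser scanning cytometry after lysis, identified actives across the titration.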
TRb-SRC2 inh: qHTS for Inhibitors of the Interaction of Thyroid Hormone Receptor and Steroid Receptor Coregulator 2 | Potency, µM (series often up to 106 µM), inactives show at the highest dose activity change, negative = inhibition, actives largely listed as inhibitors | AID 1469, 2008 | Thyroid hormone receptor beta (Homo sapiens), P10828 | TRbeta-SRC2 peptide binding, fluorescence polarization; receptor liganded with 1 µM T3 | actives 0.065% (n = 280,000);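 also: potency is read from the fitted curve at half-maximal effect; plate controls were bound peptide for no effect and peptide without receptor for full effect; nearly all actives have a fitted effect of over 50% in size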
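Assay buffer: 20 mM Tris-HCl, 100 mM NaCl, 10% glycerol, 1 mM EDTA, 0.01% NP-40, 1 mM DTT, 1 uM T3, 5% DMSO; TRb LBD 0.6 uM, Texas Red SRC2 20 nM; FP after 5 hr.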
The depositor's hits bear a star; [ ] = dose if it differs, or a comment. Unless noted, calls follow the shape of the dose curve; as a rule, active = well fitted curve in the direction sought with a large enough effect; inconclusive = small, poorly fitted or top-dose-only effect, or another doubt; inactive = no such curve, though single readings can be large; an effect the other way counts as inactive or inconclusive.

O=C1C(=O)c2ccccc2C(O)=C1CCCCl was read as TexasRed fluor -1%, HTT cytoprotect -24%[10 µM], KDM4E inh -16%, FBPA coupling cs -50*, HttQ103 aggreg -18%[9.22 µM] and TRb-SRC2 inh -4%.
CCN1CCN(Cc2nc3cc(NC(=O)c4cccc([N+](=O)[O-])c4)ccc3n2CC)CC1 was read as TexasRed fluor 2.8µM*[quencher] and TRb-SRC2 inh -26%.
C=C[C@](C)(O)CCC=C(C)C was read as TexasRed fluor -5%, KDM4E inh -6%, FBPA coupling cs 0 and TRb-SRC2 inh -6%.
Screening COc1ccc(N/N=C(/N=Nc2nc(C)cc(=O)[nH]2)c2ccccc2)cc1 returned TexasRed fluor 2%, HTT cytoprotect -81%[10 µM], KDM4E inh 14µM*, FBPA coupling cs -11, HttQ103 aggreg inconclusive and TRb-SRC2 inh -7%.
`CCCc1ccc(S(=O)(=O)NCCc2ccncc2)cc1` gave TexasRed fluor 2%, HTT cytoprotect -5%, KDM4E inh 2%, FBPA coupling cs 3, HttQ103 aggreg inconclusive and TRb-SRC2 inh 5%.
Screening COc1ccc(C(=O)CCN2CCN(c3ccccc3F)CC2)cc1 returned TexasRed fluor -4%, HTT cytoprotect -50%, KDM4E inh 2%, FBPA coupling cs 1, HttQ103 aggreg 31% and TRb-SRC2 inh -7%.
`COc1cccc(NC(=S)/C(=C(\[O-])c2ccc(C)c([N+](=O)[O-])c2)[n+]2ccccc2)c1` gave TexasRed fluor 3%, HTT cytoprotect 6%, KDM4E inh -1%, FBPA coupling cs -13, HttQ103 aggreg 12% and TRb-SRC2 inh -1%.
Screening COc1ccc(CCNc2ncnc3c2cnn3-c2cc(Cl)ccc2C)cc1 returned TexasRed fluor 1% and TRb-SRC2 inh 2%.
`O=C(COc1ccc([N+](=O)[O-])cc1)NCc1cccnc1` gave TexasRed fluor 0%, HTT cytoprotect 28%[10 µM], KDM4E inh -7%, FBPA coupling cs 0, HttQ103 aggreg 8% and TRb-SRC2 inh 4%.
Screening O=c1oc2ccccc2nc1/C=C(\O)c1ccccc1 returned TexasRed fluor 1%, HTT cytoprotect 21%[10 µM], KDM4E inh -17%, FBPA coupling cs 3, HttQ103 aggreg -5%[9.22 µM] and TRb-SRC2 inh 0%.
Screening Cc1cccc2cc(C(c3nnnn3CC3CCCO3)N3CCCc4ccccc43)c(=O)[nH]c12 (centres undefined) returned TexasRed fluor 1%, HTT cytoprotect 2%, KDM4E inh -4%, FBPA coupling cs -1, HttQ103 aggreg -25% and TRb-SRC2 inh 4%.
For CCNC(=O)N1c2ccc(OC)cc2C(C)=CC1(C)C the results were TexasRed fluor 0%, HTT cytoprotect -3%, KDM4E inh inconclusive, FBPA coupling cs -40*, HttQ103 aggreg 8% and TRb-SRC2 inh -5%.
For CC(C)(C)c1ccc(C(=O)NC(Cc2c[nH]c3ccccc23)C(=O)OCC(=O)c2ccc(Br)cc2)cc1 (centres undefined) the results were TexasRed fluor -3% and TRb-SRC2 inh -4%.
For CCOc1ccccc1NC(=O)CSc1nc2c(oc3ccccc32)c(=O)n1C(C)C the results were TexasRed fluor -1% and TRb-SRC2 inh -9%.
S=C(NCCC(c1ccccc1)c1ccccc1)Nc1ccccc1Cl was read as TexasRed fluor 1%, HTT cytoprotect -53%, KDM4E inh -10%, FBPA coupling cs -3, HttQ103 aggreg 20µM* and TRb-SRC2 inh -10%.
For Oc1ccccc1/C=N/NC(=S)NC1CC2C=CC1C2 (centres undefined) the results were TexasRed fluor -1%, HTT cytoprotect -11%[10 µM], KDM4E inh 25µM*, FBPA coupling cs 4, HttQ103 aggreg 2%[9.22 µM] and TRb-SRC2 inh 1%.
CC1(C)CC(=O)C2=C(C1)N(Cc1ccco1)C(=O)C2(NC(=O)C1CCCCC1)C(F)(F)F (centres undefined) was read as TexasRed fluor 0%, HTT cytoprotect -4%, KDM4E inh 3%, FBPA coupling cs -5, HttQ103 aggreg 5.6µM* and TRb-SRC2 inh 14%.
Screening O=[N+]([O-])c1ccc(C=Nc2ccc(Cl)c([N+](=O)[O-])c2)s1 returned TexasRed fluor 2%, HTT cytoprotect -35%[1.9 µM], KDM4E inh 14µM*, FBPA coupling cs -34*, HttQ103 aggreg 42%[9.22 µM] and TRb-SRC2 inh -3%.
`NNC(=O)c1oc2nc(-c3cccs3)cc(-c3ccco3)c2c1N` gave FBPA coupling cs -1.
For c1ccc(OCCOc2ccccc2)cc1 the results were TexasRed fluor -4%[201 µM] and TRb-SRC2 inh 7%[201 µM].
`Cc1ccccc1C(=O)Nc1cccc(N)c1` gave TexasRed fluor 0%, HTT cytoprotect -6%, KDM4E inh 7%, FBPA coupling cs -9, HttQ103 aggreg -8% and TRb-SRC2 inh 5%.
For Cc1ccc2nc(-c3ccc(Cl)c(NC(=O)c4cccc([N+](=O)[O-])c4C)c3)oc2c1 the results were TexasRed fluor 16µM*[quencher] and TRb-SRC2 inh -2%.
CC(=O)N(C1=C(Cl)C(=O)c2ccccc2C1=O)C1CCCCC1 was read as TexasRed fluor -3%, HTT cytoprotect -48%[10 µM], KDM4E inh inconclusive, FBPA coupling cs -88*, HttQ103 aggreg inconclusive and TRb-SRC2 inh 2%.
Screening O=C(c1ccccc1)c1coc2c1C(=O)c1ccccc1C2=O returned TexasRed fluor -1%, KDM4E inh 0%, FBPA coupling cs -21, HttQ103 aggreg inconclusive and TRb-SRC2 inh 4%.
For CC1(C(=O)O)NCCc2cc(O)c(O)cc21 (centres undefined) the results were TexasRed fluor -4%, HTT cytoprotect -18% and TRb-SRC2 inh 4%.
`Cc1ccc(-c2cc(C(=O)NCc3ccccc3)c3c(-c4ccc(C)cc4)[nH]nc3n2)cc1` gave TexasRed fluor -5% and TRb-SRC2 inh -3%.
For O=C(CSc1ncc(CO)n1Cc1ccccc1)Nc1ccc(C(F)(F)F)cc1 the results were TexasRed fluor -1% and TRb-SRC2 inh 4%.

Compound activity as filed in PubChem BioAssay.
